# An excerpt weighted towards active compounds, which were near 2.8% of everything screened.
# SENP8 block-1: inhibitors of human SENP8 protease | hit rate 0.64% among 360,000 | recombinant SENP8, Nedd8 substrate fluorescence | inhibition, % at 20 µM; in the data active = inhibition mostly above about 40%, no sharp cut-off; inactive = mostly below about 27%
# SENP7 block: blocks the human protease SENP7 | hit rate 1.5% among 330,000 | recombinant SENP7, Z-RLRGG-aminoluciferin luminescence, 40 min | Q9BQF6 | AID 434973 | inhibition, % at 5 µM;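 active = inhibition above about 50% at the single test dose, limit read from the data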;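 also: plate controls were DMSO with enzyme for no effect and no enzyme buffer wells for full effect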
# HSP90 inh: HSP90 refolding inhibition in rabbit reticulocyte lysate. luciferase refolding luminescence, 3 h. inhibition, % at 5.6 µM. hit rate 0.91% among 290,000. AID 1789;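 active = inhibition above the screen-wide mean plus 3 SD, computed separately per campaign, cut at about 16% in these data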;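 also: 0% = DMSO wells and 100% = 60 µM geldanamycin wells; inhibitors lower the luminescence because luciferase stays unfolded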
# SENP8 block-2: blocks the human protease SENP8. Q96LD8. purified SENP8, Z-RLRGG-aminoluciferin cleavage, luminescence. inhibition, % at 10 µM. hit rate 1.2% among 330,000. AID 2540; in the data active = inhibition above about 50%
# SENP6 block: SENP6 protease inhibition. Recombinant SENP6 catalytic domain, aminoluciferin luminescence. hit rate 1.8% among 330,000. AID 2599. inhibition, % at 10 µM. Q9GZR1;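 active = inhibition above about 50% at the single tested dose, limit read from the data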;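 also: plate controls were DMSO wells with enzyme for no effect and DMSO wells lacking enzyme for full effect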
# Target sequence (Q9GZR1 628-1112 limits assumed): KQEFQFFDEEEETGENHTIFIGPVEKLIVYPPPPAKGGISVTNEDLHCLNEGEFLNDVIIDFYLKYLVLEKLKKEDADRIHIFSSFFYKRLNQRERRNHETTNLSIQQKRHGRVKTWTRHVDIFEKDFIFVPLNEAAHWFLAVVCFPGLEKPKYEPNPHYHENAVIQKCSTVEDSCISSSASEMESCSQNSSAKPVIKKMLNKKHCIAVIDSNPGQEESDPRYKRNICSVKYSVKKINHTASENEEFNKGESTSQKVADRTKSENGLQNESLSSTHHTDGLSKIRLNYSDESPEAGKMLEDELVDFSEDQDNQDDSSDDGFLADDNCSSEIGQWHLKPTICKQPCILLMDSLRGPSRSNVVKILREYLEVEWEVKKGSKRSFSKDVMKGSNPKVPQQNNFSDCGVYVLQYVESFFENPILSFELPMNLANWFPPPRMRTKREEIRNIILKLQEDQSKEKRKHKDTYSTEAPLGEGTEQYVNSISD
# SENP8 inh conf: SENP8 (human) inhibition, single concentration confirmation. shares compounds with SENP8 block-1. purified SENP8, Nedd8-AMC/pro-Nedd8 cleavage fluorescence, 30 min. inhibition, % at 25 µM. hit rate 15% among 1,400. AID 624319; in the data active = inhibition mostly above about 39%, no sharp cut-off; inactive = mostly below about 34%
# An asterisk follows results filed as active; . = not tested or not shown.
SMILES,SENP8 block-1,SENP7 block,HSP90 inh,SENP8 block-2,SENP6 block,SENP8 inh conf
CC1CCCCN1C(=O)NC12CC3CC(CC(C3)C1)C2 (stereo not given),6,1,-2,3,-4,.
O=C(c1ccc(Cl)cc1)N1CCN(c2ccc([N+](=O)[O-])c(NCc3cccnc3)c2)CC1,46*,-3,2,5,-9,18
O=C(O)CCC1=C2c3ccccc3CCN2C(=O)CC1,-3,4,1,1,-4,.
Cc1ccc(S(=O)c2ccc([N+](=O)[O-])c3nonc23)cc1 (stereo not given),61*,.,.,.,.,43
Fc1cccc(F)c1/C=C/c1ccc2ccccc2n1,-50,5,1,40,39,.
Cc1onc(-c2ccccc2)c1C(=O)NCCc1ccc(Cl)cc1,51*,4,-1,1,-11,5
CN(C)C=Nc1c(Br)cc(Br)c2nonc12,58*,12,0,23,39,45*
CCCCn1c(N)c(N(Cc2ccccc2OC)C(=O)C(C)Oc2ccc(Cl)cc2)c(=O)[nH]c1=O (stereo not given),-38,5,1,-7,-12,.
O=C(CSc1ccc(Br)cc1)Nc1ccccc1Oc1ccccc1,50*,0,-2,-4,-19,14
CCc1ccc2c(c1)c1nnc(NN)nc1n2CC,72*,0,1,6,7,11
Cc1ccc(NNC(=O)Nc2ccc(Cl)cc2)nn1,48*,5,-2,-6,-1,2
CCCNS(=O)(=O)c1ccc(CCC(=O)N2CCN(c3ccc(OC)cc3)CC2)cc1,11,-5,-3,-12,-14,.
Fc1ccccc1N=C1NN=C(c2ccccc2)CS1,-28,0,8,11,-19,.
CCN(CC)S(=O)(=O)c1ccc(OC)c(NC(=O)Cc2cccs2)c1,17,13,3,0,10,.
Cc1csc(NC(=O)COc2ccc3c(C)cc(=O)oc3c2)n1,-125,10,2,-14,1,.
C(=NN1CCCCCC1)c1ccccc1,11,.,.,.,.,.
COc1ccccc1C=NN=Cc1ccccc1O,22,.,.,.,.,.
Cc1ccc(CNC(=O)c2ccc(NC3=NC4CS(=O)(=O)CC4S3)cc2)cc1 (stereo not given),12,13,-5,-7,-12,.
Cc1ccc(NC(=O)c2sc(N)nc2-c2ccc([N+](=O)[O-])cc2)c(C)c1,45*,-13,3,-7,-3,11
CCCN(CC(=O)Nc1ccccc1OC)C(=O)c1cccc(S(=O)(=O)NCc2ccccc2)c1,10,-17,.,-3,-9,.
CCN(CC)S(=O)(=O)c1ccc(N2CCN(c3cccc(OC)c3)CC2)c([N+](=O)[O-])c1,43*,8,1,-1,-6,-3
Cc1cc2c(N)cccc2nn1,114*,47,2,95*,91*,45*
CCc1ccc2c(c1)c1nnc(NN)nc1n2C,64*,-6,-1,6,13,-4
CC(=O)Nc1ncc(N=Nc2cccc(C(F)(F)F)c2)s1,28,-1,0,-12,-32,.
O=C(Nc1ccc(N2CCN(C(=O)c3ccc(Cl)cc3)CC2)cc1)c1ccc([N+](=O)[O-])o1,33*,.,0,.,.,26
SMILES,SENP8 block-1,SENP7 block,HSP90 inh,SENP8 block-2,SENP6 block,SENP8 inh conf
CC1CCCC(C)N1C(=O)COC(=O)c1ccc[nH]c1=O (stereo not given),19,1,1,4,-10,.
O=C(NCc1ccc2c(c1)OCO2)C1CC(c2cccc(Br)c2)=NO1 (stereo not given),40*,-4,1,-8,-21,11
Cc1nc2ccccn2c1C(=O)C(=O)Nc1cc(F)ccc1F,18,-6,2,-8,-19,.
O=C(Cn1nc(Cc2ccncc2)c2ccccc2c1=O)N1CCc2ccccc2C1,84*,10,1,12,31,94*
CCN(C(=O)c1cn(C)c(=O)c2cc(OC)c(OC)cc12)c1cc(OC)ccc1OC,43*,0,1,-1,-13,13
CC(=O)Nc1ccc(SCC(=O)O)cc1,4,-6,-2,-12,-7,.
CCc1nnc(NC(=O)CSc2nnc(-c3cc4ccccc4cc3O)n2CCOC)s1,-40,-1,2,-5,-22,.

# Bioassay records deposited in PubChem by several laboratories.
